Where “and” joins values, the source holds several entries; their conditions need not be identical. Equal entries are not always repeated. Inconclusive results are not listed. Calls of active or inactive are those of the source. Calls follow the shape of the dose curve; as a rule, active = well fitted inhibition curve with a large enough effect; inconclusive = small, poorly fitted or top-dose-only effect, or effect the other way; inactive = no such curve, though single readings can be large or run the other way.
These molecules were tested against Nuclear receptor ROR-gamma (Mus musculus) (UniProt P51450) (assay: Secondary confirmation assay for inhibitors of ROR gamma transcriptional activity). Settings: Drosophila S2 Gal4-RORgamma UAS-luciferase reporter, 20 h; series mostly up to 92.2 µM.
Source text: NIH Molecular Libraries Probe Production Network [MLPCN] NIH Chemical Genomics Center [NCGC] MLPCN Grant: R03 DA026211-01 Assay Provider: Dan Littman, New York University Keywords: NIH Roadmap, MLPCN, MLI, MLSMR, qHTS, NCGC, qHTS, nuclear hormone receptor, retinoic acid-related orphan receptor, ROR gamma Assay Overview: The retinoic acid-related orphan receptor (ROR) gamma is a transcription factor that has a central role in the differentiation of Th17 cells, a subset of T helper cells that secrete the inflammatory cytokines IL-17, IL-17F, and IL-22. Th17 cells have been implicated in graft versus host disease, autoimmune disease and asthma. ROR gamma is induced in naive T helper cells in the presence of TGF-beta combined with IL-6, IL-21, or IL-23, and thereafter directs the expression of the Th17 lineage cytokines. To study the mechanism of action of ROR gamma, an insect cell-based assay was screened. This Drosophila Schneider cell line was stably transfected with two vectors: a gene expressing a fusion of the Gal4 DNA binding domain and ROR gamma transactivation domain under the control of the metallothionine promoter and a Photinus luciferase reporter regulated by the Gal4 binding site enhancer, UAS. […] Small molecule inhibitors of ROR gamma activity are detected by a decrease in luciferase reporter activity.
Assay Protocol Summary: For screening, 600 cells in 4 uL/well were dispensed into white solid 1536-well plates (Grenier) using a solenoid-based dispenser. Following transfer of 23 nL compound or DMSO vehicle by a pin tool, the plates were incubated 1 hr at ambient temperature, and 1 uL/well copper sulfate (700 uM final concentration) was added. The plates were centrifuged 15 s at 1000 RPM and incubated 20 hr at ambient temperature. After addition of 1.5 uL Photinus luciferase detection reagent, the plates were incubated 10 min at ambient temperature and then read by an ViewLux (Perkin Elmer) to detect luminescence. Keywords: NIH Roadmap, MLPCN, MLI, MLSMR, qHTS, NCGC, qHTS, nuclear hormone receptor, retinoic acid-related orphan receptor, ROR gamma

Sequence of Nuclear receptor ROR-gamma (Mus musculus) (P51450 whole entry, looked up, the tested form may be a part): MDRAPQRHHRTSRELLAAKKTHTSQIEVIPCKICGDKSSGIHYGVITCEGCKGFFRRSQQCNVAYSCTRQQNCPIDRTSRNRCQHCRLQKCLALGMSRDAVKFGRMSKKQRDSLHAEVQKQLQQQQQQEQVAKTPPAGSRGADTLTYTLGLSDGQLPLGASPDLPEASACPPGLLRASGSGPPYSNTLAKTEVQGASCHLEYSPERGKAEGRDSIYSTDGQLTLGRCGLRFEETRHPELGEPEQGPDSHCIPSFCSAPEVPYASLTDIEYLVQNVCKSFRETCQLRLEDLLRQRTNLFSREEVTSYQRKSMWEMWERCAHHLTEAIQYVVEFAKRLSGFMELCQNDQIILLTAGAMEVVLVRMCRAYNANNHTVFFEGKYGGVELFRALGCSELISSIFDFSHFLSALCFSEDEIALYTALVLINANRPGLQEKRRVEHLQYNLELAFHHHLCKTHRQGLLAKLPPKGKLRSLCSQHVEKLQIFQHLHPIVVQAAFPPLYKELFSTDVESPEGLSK

Row | Compound | Potency
1 | COc1ccc(-c2nnc(-c3ccc(N(C)C)cc3)o2)cc1 | 1.29 µM (active)
2 | COc1ccc(C)c(O)c1C(CC(=O)N1CCCC(C)C1)c1ccc2c(c1)OCO2 (stereo not given) | 40.7 µM (active)
3 | CC1CCCN(C(=O)CC(c2ccccc2)c2ccccc2O)C1 (stereo not given) | inactive
4 | Cc1ccc(O)c(C(CC(=O)NC2CCCCC2)c2ccccc2)c1 (stereo not given) | inactive
5 | CCOC(=O)c1sc(NC(=O)c2ccc(S(=O)(=O)N(C)C)cc2)nc1C | 0.129 µM (active)
6 | COc1ccc(C(CC(=O)Nc2ccc(F)cc2)c2ccccc2)cc1 (stereo not given) | inactive
7 | COc1ccc(CNC(=O)[C@@H](NC(=O)C2CCN(C(=O)[C@@H]3CCCN3C(=O)OC(C)(C)C)CC2)C(C)C)cc1 | inactive
8 | COc1ccc2nc(NNC(=O)COc3ccccc3)sc2c1 | 4.57 µM (active)
9 | COc1cc(O)c(C(CC(=O)N2CCCC(c3ccccc3)C2)c2ccc3c(c2)OCO3)c(OC)c1 (stereo not given) | inactive
10 | COc1ccc(-c2c[n+]3c(n2-c2ccc(C)cc2)CCCCC3)cc1 | 11.5 µM (active)
11 | Cc1ccc(C(=O)O/N=C/c2ccc(N(C)C)cc2)cc1 | 32.3 µM (active)
12 | COc1cc(O)c(C(CC(=O)N2CC(C)CC(C)C2)c2ccc(N(C)C)cc2)c(OC)c1 (stereo not given) | 2.88 µM (active)
13 | COc1cc(O)c(C(CC(=O)N2CCCC(CN3CCCCC3)C2)c2ccc3c(c2)OCO3)c(OC)c1 (stereo not given) | inactive
14 | CCC1(CC)CCN(C(=O)CC(c2ccc3c(c2)OCO3)c2c(O)cc(OC)cc2OC)C1 (stereo not given) | 22.9 µM (active)
15 | COCOc1cc(OC)cc(OC)c1C(CC(=O)N1CC(C)CC(C)C1)c1ccc2c(c1)OCO2 (stereo not given) | 4.07 µM (active)
16 | O=C(NC(=S)Nc1nc(-c2ccccc2)cs1)c1cccnc1 | 5.12 µM (active)
17 | CCOC(=O)C1CCN(CC(=O)Nc2cc(C)nn2-c2nc3ccccc3s2)CC1 | 5.75 µM (active)
18 | CN1CCN(C(=O)CCN2C(=O)/C(=C\c3ccccc3F)SC2=S)CC1 | 18.2 µM (active)
19 | Cc1ccc(OCCCC(=O)Nc2nc3ccccc3[nH]2)cc1 | 7.24 µM (active)
20 | COc1cc(O)c(C(CC(=O)N2CCCC(C(C)C)C2)c2ccc3c(c2)OCO3)c(OC)c1 (stereo not given) | 25.7 µM (active)

Row | Compound | Potency
21 | COc1cc(O)c(C(CC(=O)N2CCCC(C)C2)c2ccc(OC)c(OC)c2)c(OC)c1 (stereo not given) | 9.11 µM (active)
22 | COc1ccc(OC)c(NC(=S)N(CCc2c(C)[nH]c3ccccc23)Cc2cccs2)c1 | 12.9 µM (active)
23 | CCOC(=O)Cn1c(CN2CCc3ccccc3C2)nc2c1c(=O)n(C)c(=O)n2C | 5.75 µM (active)
24 | COc1cc(O)c(C(CC(=O)NCc2ccccc2)c2ccc3c(c2)OCO3)c(OC)c1 (stereo not given) | inactive
25 | CCOc1ccc(C(CC(=O)N2CCCC(C)C2)c2c(O)cc(OC)cc2OC)cc1 (stereo not given) | 4.07 µM (active)
26 | COc1cc(OC)c(C(CC(=O)N2CC(C)CC(C)C2)c2ccc3c(c2)OCO3)c(OC)c1 (stereo not given) | 4.57 µM (active)
27 | CC(C)[C@H](NC(=O)C1CCN(C(=O)[C@@H]2CCCN2C(=O)OC(C)(C)C)CC1)C(=O)NCc1ccc(F)cc1 | 32.3 µM (active)
28 | COc1cc(O)c(C(CC(=O)N2CCCC(C)C2)c2cccc3ccccc23)c(OC)c1 (stereo not given) | inactive
29 | COc1cc(O)c(C(CC(=O)N2CCC(C)CC2)c2ccc(OC)c(OC)c2)c(OC)c1 (stereo not given) | inactive
30 | CN1CCN(C(=O)CCN2C(=O)/C(=C/c3ccccc3Cl)SC2=S)CC1 | 28.8 µM (active)
31 | COc1cc(O)c(C(CC(=O)N2CCCCC2)c2ccc(OC)c(OC)c2)c(OC)c1 (stereo not given) | inactive
32 | Cc1cc(C)nc(-n2nc(C)cc2NC(=O)CNC(C)c2ccccc2)n1 (stereo not given) | 5.75 µM (active)
33 | COc1cc(O)c(C(CC(=O)N2CCCC(C)C2)c2ccc3c(c2)OCO3)c(OC)c1 (stereo not given) | 3.63 µM (active) and 3.23 µM (active)
34 | Cc1cccc(-c2nc3cc(NC(=O)C4CCCO4)ccc3o2)c1 (stereo not given) | 0.724 µM (active)
35 | Cc1ccc(-c2cn(-c3ccccc3)c3[n+]2CCCS3)cc1 | 28.8 µM (active)
36 | COc1cc(O)c(C(CC(=O)N2CCCCC2)c2ccc3c(c2)OCO3)c(OC)c1 (stereo not given) | 20.4 µM (active)
37 | COc1cc(O)c(C(CC(=O)N2CCCC(C)C2)c2ccc(C(C)C)cc2)c(OC)c1 (stereo not given) | 14.4 µM (active)
38 | COC(=O)c1ccc(OCC(=O)c2ccc(O)cc2O)cc1 | 0.363 µM (active)
39 | COc1cc(O)c(C(CC(=O)N2CCCC(C)C2)c2ccccc2)c(OC)c1 (stereo not given) | 7.24 µM (active)
40 | COc1cc(O)c(C(CC(=O)N2CCc3ccccc3C2)c2ccc3c(c2)OCO3)c(OC)c1 (stereo not given) | inactive

From PubChem BioAssay AID489037 (National Center for Advancing Translational Sciences (NCATS), 2010)
